Source: PubChem
Only some compounds are listed: those with a hit (about 3% of all), similar ones and a draw of the others.
MITF act: MITF TRPM1 promoter activation in melanoma cells. SK-MEL-5 TRPM1-promoter luciferase, 24 h; % of positive control, neutral wells = 0. activation, % at 12.5 µM. actives 0.75% (n = 300,000);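 active = mean activation of at least 80% with every replicate also reaching 80%; inconclusive = mean reaches 80% but some replicate falls short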;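 note: 0% = neutral control wells and 100% = parthenolide positive control wells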
PfHsp90 yeast 2: reduces growth (ATP signal) of yeast expressing P. falciparum Hsp90; S. cerevisiae expressing PfHsp90, BacTiter-Glo ATP, 48 h; yeast lacking PDR1 and PDR3 efflux regulators; inhibition, % at 9.4 µM; actives 0.32% (n = 310,000); AID 504621;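 active = every replicate shows inhibition above about 80%, whatever the replicate mean, limit read from the data; inconclusive = mean inhibition reaches the set limit but some replicate falls short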;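 note: 0% = DMSO neutral controls and 100% = 20 µM radicicol positive controls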
Vif inh: blocks HIV Vif function; HEK293T cells, Vif self-association by quenched fluorescence, imaging, 24 h; inhibition, % at 7.49 µM; actives 0.35% (n = 340,000); in the data active = inhibition above about 50%, passing the limit was not always enough; inconclusive = no clear call, values can overlap the other calls; inactive = below about 31%
Wnt bcat act: activates Wnt/beta-catenin signaling in a reporter cell assay; activator, plate reader; activation, % at 9.35 µM; actives 1.2% (n = 300,000); in the data active = activation above about 30%, passing the limit was not always enough; inconclusive = no clear call, values can overlap the other calls;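 note: 0% = neutral control wells and 100% = positive control wells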
esBAF inh: SWI/SNF esBAF complex inhibition | mouse ES cells, Bmi1-luciferase knock-in reporter, 24 h; 100% = twice the neutral-well signal | reporter increase, % at 12.5 µM | actives 2% (n = 350,000) | AID 602393; in the data active = activation above about 40%; inconclusive = no clear call, values can overlap the other calls;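 note: 0% = median of the plate's neutral control wells and 100% = double that signal; a rise in the Bmi1 reporter signal indicates esBAF inhibition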
N-glyco inh: N-linked glycosylation inhibition; actives 0.23% (n = 360,000); D54 ERlucT glycosylation luciferase reporter, 24 h; percent of 100 nM tunicamycin response; reporter increase, % at 12.5 µM; AID 588692;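 active = mean luciferase reporter signal, scaled so untreated is 0 and the glycosylation-blocking control 100, at or above a set limit in every replicate; inconclusive = mean reaches the limit but not every replicate does; inactive = mean below the limit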;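 note: luciferase carries N-glycosylation sites so blocking glycosylation raises the light; 0% = median of neutral control wells and 100% = median of 100 nM tunicamycin wells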
* marks the source's active call; other numbers are inactive results; ? = inconclusive; . = no result shown.

SMILES	MITF act	PfHsp90 yeast 2	Vif inh	Wnt bcat act	esBAF inh	N-glyco inh
CCc1ccc(NC(=O)c2cc(-c3ccco3)on2)cc1	101.0*	17.5	.	.	66.2*	3.7
CCCC1CCC(c2ccc(OCC)cc2)=CC1=O (stereo unspecified)	67.5	15.8	-1.4	52.7*	28.9	-6.0
COC(=O)Nc1ccc(S(=O)(=O)Nc2ccccc2F)cc1	-2.1	-16.3	.	.	1.8	0.2
CCc1ccccc1NC(=O)c1cccc(Oc2ccc([N+](=O)[O-])cc2Cl)c1	4.4	92.3*	5.7	-9.2	.	-8.0
CCN(CC)C(=O)c1ccc(COc2ccccc2Br)o1	25.5	-8.0	33.5	.	73.1*	-1.0
CCCn1cnc2cc(NCc3ccc(Br)cc3)ccc21	45.8	-7.7	-1.6	1.7	52.1*	-2.7
COC(=O)Cn1c(SCc2ccccc2)nc2ccccc21	41.5	14.8	0.5	.	48.5*	0.1
Cc1cc2nc(-c3ccc[nH]c3=O)n(Cc3cccc(F)c3)c2cc1C	-2.3	12.6	-0.8	3.9	7.7	0.9
CCOc1ccc(C(=O)NC(=S)N2CCN(c3ccc(C(F)(F)F)cc3[N+](=O)[O-])CC2)cc1	-11.1	-13.5	-6.6	.	.	1.0
CCCCCC(=O)Nc1ccc(Cc2ccncc2)cc1	-15.2	12.4	80.1*	.	-2.1	-1.1
COc1ccc(Br)c(C(=O)Nc2nc3ccccc3[nH]2)c1	92.1*	-1.4	9.3	6.3	48.9*	-0.7
COc1cc(/C=C/c2cccc[n+]2C)ccc1OCC(=O)Nc1ccccc1C	4.7	12.2	12.1	-1.1	-0.2	0.4
COc1ccc(N(C(=O)CCC(=O)Nc2cc(C)on2)C(C(=O)NC2CCCC2)c2ccco2)cc1 (stereo unspecified)	-4.4	1.2	10.7	-10.6	-2.6	2.1
Cc1cc(Nc2ccccc2O)c2ccccc2n1	10.6	14.7	-4.9	-1.8	.	2.6
COc1ccc2nc3sc(C(=O)NCCN4CCc5ccccc5C4)cc3cc2c1	-6.4	-7.3	-7.8	4.2	88.9*	2.8
CN(C)CC(=O)N1[C@H](C#N)[C@@H](c2ccc(-c3ccccc3F)cc2)[C@H]1CO	.	.	.	.	1.2	.
Cc1ccc(C)c(/C=C/C(=O)c2ccccc(=O)c2O)c1	-33.8	103.2*	?	0.8	.	14.1
CN1CCc2c(sc3c2C(=O)NC(c2ccccn2)N3)C1 (stereo unspecified)	.	-27.3	24.6	.	3.9	1.5
CC(=O)C1=C(c2cccc([N+](=O)[O-])c2)N(C(C)=O)n2c(C)nnc2S1	0.1	-15.3	2.7	75.1*	.	-1.4
O=[N+]([O-])c1ccc2nc(N3CCCC3)sc2c1	?	11.5	3.6	14.3	79.0*	-1.2
Cc1ccc(S(=O)(=O)N2C[C@H](O)COC[C@H]3O[C@H](CC(=O)NCCCN(C)C)CC[C@@H]32)cc1	.	.	.	.	-1.3	.
Cc1cccc(-c2nc(CN3CCN(Cc4cccc(F)c4)CC3)c(C)o2)c1	4.8	8.8	-4.6	49.4*	0.0	-1.2
Cc1cccc(SCC(=O)Nc2ccc3c(c2)OCCO3)c1	72.9	-8.5	1.7	22.3	7.9	-1.5
O=C(c1ccccc1)N1CCc2ccccc21	-1.5	-12.4	.	.	.	0.4
CC(=O)N(C1=C(Cl)C(=O)c2ccccc2C1=O)C1CCCCC1	.	109.1*	3.2	-11.4	.	20.8
SMILES	MITF act	PfHsp90 yeast 2	Vif inh	Wnt bcat act	esBAF inh	N-glyco inh
Cc1cccc(OCCN2C(=O)c3ccccc3C2=O)c1	52.3	7.0	0.9	-0.6	.	0.5
CC1(C(=O)c2ccccc2)C2c3c(ccc4ccccc34)OC(=O)C21C(=O)N1CCOCC1 (stereo unspecified)	2.7	105.2*	-2.6	.	-0.8	2.0
COc1ccc(C(=O)/C=C/c2cn(CN3CCN(C)CC3)c3ccccc23)cc1	95.0*	-11.2	-1.4	.	51.4*	4.7
COc1ccc(-n2ncc3c(NCc4ccco4)ncnc32)cc1	.	.	-10.0	.	22.3	-2.7
CCCc1cc(-c2n[nH]c(=S)n2-c2cccc(C)c2)cs1	-7.5	-29.5	4.4	-0.3	44.9*	-0.5
O=C(O)c1ccccc1C(=O)Nc1ccc(Nc2ccc([N+](=O)[O-])cc2[N+](=O)[O-])cc1	17.2	13.0	10.2	1.2	0.0	-0.9
O=C(Cc1nc2ccccc2[nH]1)c1ccc(Cl)cc1	45.0	-14.5	11.6	9.0	33.2	3.8
CC(=O)Nc1cccc(NC(=O)c2cc(-c3ccccn3)nc3ccc(Cl)cc23)c1	-14.7	-26.6	69.8*	-1.0	-11.1	-0.4
COc1ccc(NC(=S)N2CCC(C(O)(c3ccccc3)c3ccccc3)CC2)cc1	-9.5	-0.4	-4.1	.	.	0.1
